Structures are written as SMILES. Among all 48,000 compounds or so, about 13,000 (27%) showed an effect of 50% or more. The list shows a part of the results.

We go through 62 compounds from ChEMBL document CHEMBL3988442, “University of Dundee, Small-Polar-MMV Screening Library” (2021).

For this test, the system named is Wolbachia pipientis. Put plainly: Anti-Wolbachia Cell-Based Screen. The format is functional. Set-up: scale not given: in the data most compounds retested in dose-response had high values. To be noted: 5 µM.
For the compound `c1cn(CCc2c[nH]cn2)c(-c2cc(CN3CCCC3)cs2)n1`, the “Percent Effect” value is listed as -0.5916%.
Consider `CCC(C)Oc1ccc(CNCCNC(C)=O)cc1Cl` (configuration not stated), for which the “Percent Effect” value came out at 110%.
As for `CC(=O)Nn1c(C)cc(CN2CCC(C(=O)N3CCCC3)CC2)c1C`, the figure is 13.77%.
As for `N#CCCCS(=O)(=O)NC(=O)c1cccc(Cl)c1F`, the figure is -1.006%; as for `COc1ncccc1CNC(=O)c1c[nH]c(=O)c(Br)c1`, -2.261%.
As for `CC(C)Nc1cc(N2CCC(n3cc(CCO)nn3)CC2)ncn1`, the figure is 96.69%; as for `O=C(Cc1ccsc1)NCCc1ccoc1`, -2.885%; as for `CCn1ccnc1CN1CCCN(C(=O)Cn2nc(C)cc2C)CC1`, -3.678%.
Turning to `O=C(NCCC(=O)N1CCCC1)c1nn(-c2ccccc2F)cc1O`, the “Percent Effect” value is on record as -1.899%.
`Cc1nccn1-c1cccc(C2CCCN(C(=O)c3cc[nH]n3)C2)n1` (configuration not stated): the “Percent Effect” value was 5.97%.
On to `CSc1cc2c(cc1NC(=O)NCc1ccco1)OCCO2`, for which the “Percent Effect” value is recorded as -2.93%.
On to `CCS(=O)(=O)NCCN1CCN(C(C#N)c2ccccc2)CC1` (configuration not stated), for which the “Percent Effect” value is 106.3%.
In the case of `COCc1nc2cc(NCc3ncc[nH]3)ccc2o1` it was 3.493%.
Regarding `O=C(c1ccc(-n2cncn2)cc1)N1CCN(c2cnccn2)CC1`, the “Percent Effect” value came to -5.785%.
In the case of `COc1cc(NC(=O)C2CC(=O)N(c3cccc(Br)c3)C2)ncn1` (configuration not stated) it was -7.851%; in that of `Cc1cc(CN2CCN(CC3CC3)[C@@H]3CS(=O)(=O)C[C@@H]32)cc(C)c1O`, 22.76%.
As for `COc1cccc(OCCNC(=O)CN2CCN(C)CC2C)c1` (configuration not stated), the figure is 0.3417%; as for `OCC1(CCOc2ccccc2)CCN(c2ccc(Cl)cn2)CC1`, -3.583%; as for `CC(=O)c1ccc(C(=O)Nc2ccnc(N(C)C)n2)cc1`, -0.9205%.
In the case of `Cc1cc(C)nc(NCc2nnc3n2CCCCC3)n1` it was -1.015%.
As to `CCCn1cc(CN2CCCC2c2nccc(CN(C)C)n2)cn1` (configuration not stated), the “Percent Effect” value is 91.04%.
In the case of `CN(C)c1cccc(C(=O)Nc2cn(C)c(=O)n(C)c2=O)c1` it was -7.07%; in that of `CN(C)c1nccc(-c2c[nH][nH]c2=O)n1`, 105.1%; in that of `CC(C)N(C)[C@@H]1CCN(C(=O)c2ccc[nH]2)[C@H]1Cc1cnn(C)c1`, -2.599%.
On to `CN(CC1CCCO1)C1CCN(CCc2ccccn2)CC1` (configuration not stated), for which the “Percent Effect” value was found to be 4.903%.
As for `CCS(=O)(=O)N1C[C@H]2CN(Cc3cccc(F)c3)C(=O)[C@H]2C1`, the figure is 106.4%; as for `Cc1cc(C(=O)NC2CCCCNC2=O)c(=O)[nH]c1C` (configuration not stated), -5.405%; as for `CC(C)Cc1noc(CN(C)C2CCS(=O)(=O)C2)n1` (configuration not stated), -20.93%.
On to `O=C1O[C@@H]2CN(Cc3ccccc3)C[C@@H]2N1CCCN1CCOCC1`, for which the “Percent Effect” value was -2.411%.
In the case of `Cc1ccc(CN2CCN(c3ncccc3C(N)=O)CC2CCO)cc1` (configuration not stated) it was 0.06546%.
Consider `CC(C)(C)CC(=O)N1CC[C@@H](CC(=O)O)[C@@H](CCN2CCCCC2)C1`, for which the “Percent Effect” value is -5.604%.
In the case of `CCOc1ccc(C(=O)CCC(=O)NCCc2nncn2CC)cc1C` it was -15.05%; in that of `Cn1cc(CN2CC[C@@H]3[C@@H](CCC(=O)N3CC3CCNCC3)C2)cn1`, -8.948%.
As for `Cc1cnn(C2CCCN(C(=O)CCc3c(C)noc3C)C2)c1` (configuration not stated), the figure is 114.5%; as for `CNC(=O)c1cccc(CC2COCCN(Cc3ccc(C)o3)C2)n1` (configuration not stated), 193.8%.
Turning to `CCC(=O)NCC(=O)NCC(C)(C)c1cccc(Br)c1`, the “Percent Effect” value is given as 13.04%.
In the case of `CN(C)C[C@H]1OC[C@@H]2CCN(C(=O)c3ccco3)C[C@@H]21.O=C(O)C(F)(F)F` it was 5.332%; in that of `Cc1nc(S(=O)(=O)NCCC(=O)NCc2ccc(C#N)cc2)cn1C`, -22.12%.
In the case of `O=C(CN1CCCC1CCCO)NCc1ccccn1` (configuration not stated) it was 111.1%.
In the case of `O=C(O)C(F)(F)F.O=C1COC2(CCN(CC3CC3)CC2)CN1c1ccccc1` it was -2.17%; in that of `COCC(=O)N1CCc2[nH]nc(-c3ccc4c(c3)OCO4)c2C1`, -8.415%; in that of `Cc1csc(-c2cccc(NC(=O)N3CCOCC3)c2)n1`, -7.869%.
For the compound `O=C(O)C(F)(F)F.O=C(c1c[nH]cn1)N1CCC(F)(F)C2(CCN(c3ncccn3)C2)C1` (configuration not stated), the “Percent Effect” value is listed as 7.042%.
`Clc1ccccc1OC1CN(CC2CCOC2)C1` (configuration not stated): the “Percent Effect” value is listed as -8.991%.
In the case of `Cc1ncsc1C(=O)N1CCCC(c2cc(C(F)F)n3ncnc3n2)C1` (configuration not stated) it was 110.2%; in that of `CNC(=O)[C@@H]1CN(C(=O)CCOC)C[C@H]1c1ccnc(N2CCCC2)n1.Cl`, 97.41%.
In the case of `Cc1nnc(C(C)N(C)Cc2c(C)nn(-c3ccccc3)c2C)o1` (configuration not stated) it was 2.363%.
In the case of `Nc1cc(N2CCCC2c2cnccn2)ncn1` (configuration not stated) it was -4.526%; in that of `CSc1ncccc1C(=O)N1C[C@H]2CC[C@@H]1CN(c1ncccn1)C2`, -10.71%.
Take `Cc1ccsc1[C@@H]1CCN(C(=O)CCc2n[nH]c(C)c2C)C[C@H]1O`: the “Percent Effect” value is on record as 6.25%.
As for `COc1c(C(=O)N2CCNC(=O)C2)cnc2c1c(C)nn2C`, the figure is 124.2%.
For the compound `CN(C)CCn1c2c(ccc1=O)CC(NCc1cnn(C)c1)CC2.O=C(O)C(F)(F)F.O=C(O)C(F)(F)F` (configuration not stated), the “Percent Effect” value is on record as 92.68%.
Turning to `CCOc1ncccc1CNC(=O)NC1CCOc2ccccc21` (configuration not stated), the “Percent Effect” value worked out at 109.6%.
In the case of `CC(C)c1nc(C(=O)N2CCCC(N)CC2)cs1` (configuration not stated) it was -4.509%.
With `O=C(c1ccc[nH]1)N1CCCC(c2cc(C(F)(F)F)[nH]n2)C1` (configuration not stated), the “Percent Effect” value is on record as -9.471%.
`CC(C)(C)CN[C@@H]1CO[C@H](CNC(=O)C2CCCC2)[C@H]1O`: the “Percent Effect” value was -14.33%.
In the case of `COc1cccc2[nH]cc(CCNC(=O)N3CCCC3CO)c12` (configuration not stated) it was -6.356%; in that of `O=C(Nc1ccccc1)N1C[C@H]2C[C@H](C(=O)N3CCCC3)[C@@H](C1)O2`, 100.5%; in that of `CNC(=O)c1ccc(C(=O)N2CCCC(n3nc(C)cc3C)C2)cn1` (configuration not stated), 97.01%.
As for `CN1CC(=O)N(c2cccc(F)c2)CC12CCN(Cc1ccccn1)C2` (configuration not stated), the figure is 2.437%; as for `CC(C)NC(=O)C1CN(C(=O)c2ccc(F)cc2)CC12CCOCC2` (configuration not stated), 19.27%.
As for `CCCOCCN1CCC2(CC1)CC(c1ccccc1)C(=O)N2C` (configuration not stated), the “Percent Effect” value was 4.457%.
